Consider 21 compounds from PubChem BioAssay.

The target of test [1] is Nuclear receptor coactivator 3 (Homo sapiens) (UniProt Q9Y6Q9). The test is described as follows: SRC3 coactivator transcriptional activity inhibitors, confirmation, cell-based, luminescence, quadruplicate (AID 588792;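 active means mean inhibition over 43.08%, the solvent-only control mean plus 3 SD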;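 further: 0% = DMSO treated cells and 100% = gossypol at 36 µM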). Particulars: HEK293 GAL4-SRC3 luciferase reporter, at 3.6 µM, stronger effect = higher value. A general note: A reporter such as luciferase makes a cellular process visible.
Chain of Nuclear receptor coactivator 3 (Homo sapiens) (Q9Y6Q9 whole entry, looked up, the tested form may be a part): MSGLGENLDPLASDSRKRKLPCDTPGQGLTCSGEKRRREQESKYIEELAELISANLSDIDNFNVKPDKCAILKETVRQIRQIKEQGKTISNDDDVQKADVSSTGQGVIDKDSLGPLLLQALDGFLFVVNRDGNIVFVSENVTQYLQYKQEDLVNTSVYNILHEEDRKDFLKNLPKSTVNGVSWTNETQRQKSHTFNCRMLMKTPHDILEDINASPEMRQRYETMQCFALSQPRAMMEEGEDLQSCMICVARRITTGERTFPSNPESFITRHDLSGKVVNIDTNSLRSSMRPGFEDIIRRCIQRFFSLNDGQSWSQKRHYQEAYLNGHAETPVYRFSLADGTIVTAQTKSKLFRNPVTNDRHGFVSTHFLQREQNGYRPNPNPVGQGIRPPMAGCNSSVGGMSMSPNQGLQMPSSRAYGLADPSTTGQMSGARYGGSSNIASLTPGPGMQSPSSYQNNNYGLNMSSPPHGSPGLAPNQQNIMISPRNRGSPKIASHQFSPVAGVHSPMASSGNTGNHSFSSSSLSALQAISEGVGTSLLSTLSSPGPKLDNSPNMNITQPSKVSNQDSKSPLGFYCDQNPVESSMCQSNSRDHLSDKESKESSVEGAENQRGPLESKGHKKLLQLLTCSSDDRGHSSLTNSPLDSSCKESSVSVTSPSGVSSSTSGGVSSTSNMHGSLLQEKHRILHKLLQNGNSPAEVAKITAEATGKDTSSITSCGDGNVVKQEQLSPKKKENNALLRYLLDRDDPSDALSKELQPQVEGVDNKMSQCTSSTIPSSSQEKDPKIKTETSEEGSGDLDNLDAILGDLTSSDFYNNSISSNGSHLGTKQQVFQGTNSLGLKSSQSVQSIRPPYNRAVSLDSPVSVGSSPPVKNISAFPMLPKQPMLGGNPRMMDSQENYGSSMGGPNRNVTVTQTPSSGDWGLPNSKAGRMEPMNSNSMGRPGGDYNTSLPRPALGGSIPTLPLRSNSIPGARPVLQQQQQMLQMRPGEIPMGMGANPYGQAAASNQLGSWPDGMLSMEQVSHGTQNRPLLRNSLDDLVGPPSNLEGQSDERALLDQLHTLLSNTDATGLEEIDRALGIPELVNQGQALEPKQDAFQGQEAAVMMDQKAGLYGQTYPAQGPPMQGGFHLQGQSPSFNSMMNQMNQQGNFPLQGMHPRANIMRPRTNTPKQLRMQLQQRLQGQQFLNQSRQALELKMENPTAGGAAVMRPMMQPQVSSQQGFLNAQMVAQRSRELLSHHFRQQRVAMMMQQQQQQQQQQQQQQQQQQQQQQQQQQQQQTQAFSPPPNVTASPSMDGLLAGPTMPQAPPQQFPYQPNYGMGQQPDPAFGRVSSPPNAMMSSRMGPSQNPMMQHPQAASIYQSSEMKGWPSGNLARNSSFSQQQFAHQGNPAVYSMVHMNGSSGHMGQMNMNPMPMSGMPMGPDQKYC

The subject of test [2] is transactivating tegument protein VP16 (Human herpesvirus 1), Gal4-VP16 luciferase reporter. The test is described as follows: VP16 transactivation inhibitors, counter-screen for SRC3 inhibitor project, cell-based, luminescence, high throughput (AID 588794; in the data active means inhibition above about 30%). Particulars: mammalian cells, VP16-driven luciferase reporter luminescence; at 3.6 µM; stronger effect = higher value.
Test [3] concerns the target Nuclear receptor coactivator 1 (Homo sapiens) (UniProt Q15788). The test is described as follows: SRC1 coactivator transcriptional activity inhibitors, confirmation, cell-based, luminescence, quadruplicate (AID 588820;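 active means mean inhibition above 46.68%, the untreated control wells mean plus 3 SD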;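 further: 0% = DMSO wells and 100% = gossypol 36 µM treated wells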). The following applies: HEK293 GAL4-SRC1 luciferase reporter, at 3.6 µM, stronger effect = higher value.
Test [4] in a line: VP16 transactivation inhibitors, counter-screen for SRC1 inhibitor project, cell-based, luminescence, high throughput (AID 588824). Particulars: cell-based VP16 transactivation luciferase luminescence; at 3.6 µM; stronger effect = higher value. For orientation: A counterscreen serves to expose hits that act by an unwanted route or on another target.
Test [5] deals with transactivating tegument protein VP16 (Human herpesvirus 1). The test is described as follows: VP16 transactivation reporter inhibitors, counter-screen for SRC2 inhibitor project, cell-based, luminescence, single concentration (AID 652007; in the data active means inhibition above about 36%). Particulars: cell-based VP16 transactivation luciferase reporter, at 8.9 µM, stronger effect = higher value.
For test [6], the target named is Nuclear receptor coactivator 2 (Homo sapiens) (UniProt Q15596). The test is described as follows: SRC2 coactivator transcriptional activity inhibitors, confirmation, cell-based, luminescence, HEK293, triplicate (AID 652008;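 active means mean inhibition above 46.5%, the solvent-only control mean plus 3 SD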;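 further: 0% = DMSO-treated cells and 100% = Gossypol at 36 µM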). The following applies: HEK293 GAL4-SRC2 luciferase reporter, at 8.9 µM, stronger effect = higher value.
Chain of Nuclear receptor coactivator 2 (Homo sapiens) (Q15596 whole entry, looked up, the tested form may be a part): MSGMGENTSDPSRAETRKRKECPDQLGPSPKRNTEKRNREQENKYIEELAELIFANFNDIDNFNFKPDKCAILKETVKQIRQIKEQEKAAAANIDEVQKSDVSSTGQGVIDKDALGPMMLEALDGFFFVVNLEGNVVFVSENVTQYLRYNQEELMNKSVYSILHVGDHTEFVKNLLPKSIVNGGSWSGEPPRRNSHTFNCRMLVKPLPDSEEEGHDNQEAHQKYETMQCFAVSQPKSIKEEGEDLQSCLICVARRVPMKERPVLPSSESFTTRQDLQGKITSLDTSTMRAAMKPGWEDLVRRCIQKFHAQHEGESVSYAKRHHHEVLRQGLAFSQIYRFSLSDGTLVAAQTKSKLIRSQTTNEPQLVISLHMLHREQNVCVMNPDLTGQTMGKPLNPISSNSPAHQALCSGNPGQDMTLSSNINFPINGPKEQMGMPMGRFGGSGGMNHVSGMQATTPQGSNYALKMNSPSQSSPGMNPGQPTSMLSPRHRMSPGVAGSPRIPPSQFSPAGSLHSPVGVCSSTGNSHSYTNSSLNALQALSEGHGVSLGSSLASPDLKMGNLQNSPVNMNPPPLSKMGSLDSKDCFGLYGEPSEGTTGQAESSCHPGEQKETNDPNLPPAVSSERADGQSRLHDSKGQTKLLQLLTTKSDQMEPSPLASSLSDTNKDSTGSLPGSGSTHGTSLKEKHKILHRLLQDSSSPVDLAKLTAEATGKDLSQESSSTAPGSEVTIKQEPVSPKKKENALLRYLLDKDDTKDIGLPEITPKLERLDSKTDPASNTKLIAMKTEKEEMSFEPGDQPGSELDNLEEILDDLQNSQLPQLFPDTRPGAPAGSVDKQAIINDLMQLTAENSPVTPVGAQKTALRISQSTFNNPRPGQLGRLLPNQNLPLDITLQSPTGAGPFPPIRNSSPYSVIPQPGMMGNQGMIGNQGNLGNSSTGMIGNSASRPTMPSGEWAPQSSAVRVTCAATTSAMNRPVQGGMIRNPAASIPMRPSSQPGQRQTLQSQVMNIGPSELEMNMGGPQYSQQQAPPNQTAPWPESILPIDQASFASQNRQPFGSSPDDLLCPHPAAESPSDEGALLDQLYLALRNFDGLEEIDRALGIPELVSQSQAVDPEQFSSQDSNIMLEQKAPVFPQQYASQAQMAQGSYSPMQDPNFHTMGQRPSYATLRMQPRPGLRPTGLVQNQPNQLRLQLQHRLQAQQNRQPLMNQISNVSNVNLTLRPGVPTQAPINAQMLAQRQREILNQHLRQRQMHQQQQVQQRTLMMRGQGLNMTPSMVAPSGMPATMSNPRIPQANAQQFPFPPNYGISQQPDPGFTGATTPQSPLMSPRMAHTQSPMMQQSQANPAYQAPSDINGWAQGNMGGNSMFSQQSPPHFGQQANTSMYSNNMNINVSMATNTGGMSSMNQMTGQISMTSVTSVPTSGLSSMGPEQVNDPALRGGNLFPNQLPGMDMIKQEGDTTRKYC
Test [7] can be described thus: Gal4-VP16 luciferase reporter inhibitors, counter-screen for COUP-TFII antagonist project, cell-based, luminescence, HEK293 (AID 687007; in the data active means inhibition above about 13%). The following applies: at 8.5 µM, stronger effect = higher value.
The target of test [8] is COUP transcription factor 2 (Homo sapiens) (UniProt P24468). The test is described as follows: NR2F2 transcriptional activity inhibitors, confirmation, cell-based, luciferase reporter, HEK293, triplicate (AID 687008;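 active means mean inhibition over three repeats above a set limit taken from the earlier primary screen, cut at about 38% in these data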;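 further: 100% = cells given the luciferase reporter alone without the COUP-TF2 vector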). The following applies: HEK293 NGFI-A luciferase reporter, luminescence; at 8.5 µM; stronger effect = higher value.
Chain of COUP transcription factor 2 (Homo sapiens) (P24468 whole entry, looked up): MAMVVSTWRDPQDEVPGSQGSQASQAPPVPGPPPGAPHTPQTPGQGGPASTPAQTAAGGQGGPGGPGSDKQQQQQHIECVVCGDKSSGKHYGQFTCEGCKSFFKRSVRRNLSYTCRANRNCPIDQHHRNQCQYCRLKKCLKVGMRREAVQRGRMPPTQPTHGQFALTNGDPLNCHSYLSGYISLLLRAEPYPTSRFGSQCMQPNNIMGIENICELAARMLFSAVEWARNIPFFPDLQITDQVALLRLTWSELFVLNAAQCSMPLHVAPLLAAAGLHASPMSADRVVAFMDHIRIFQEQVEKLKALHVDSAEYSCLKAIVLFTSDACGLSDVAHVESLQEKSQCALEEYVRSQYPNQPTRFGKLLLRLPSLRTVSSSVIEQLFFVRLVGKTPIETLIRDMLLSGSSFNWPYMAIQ

Unmarked numbers belong to inactive results. Some of the results follow. The source made the active and inactive calls. Unless noted, no stated cut-off is given here; in the data, active means inhibition above about 25%; inactive means the rest.

Chain of Nuclear receptor coactivator 1 (Homo sapiens) (Q15788 whole entry, looked up, the tested form may be a part): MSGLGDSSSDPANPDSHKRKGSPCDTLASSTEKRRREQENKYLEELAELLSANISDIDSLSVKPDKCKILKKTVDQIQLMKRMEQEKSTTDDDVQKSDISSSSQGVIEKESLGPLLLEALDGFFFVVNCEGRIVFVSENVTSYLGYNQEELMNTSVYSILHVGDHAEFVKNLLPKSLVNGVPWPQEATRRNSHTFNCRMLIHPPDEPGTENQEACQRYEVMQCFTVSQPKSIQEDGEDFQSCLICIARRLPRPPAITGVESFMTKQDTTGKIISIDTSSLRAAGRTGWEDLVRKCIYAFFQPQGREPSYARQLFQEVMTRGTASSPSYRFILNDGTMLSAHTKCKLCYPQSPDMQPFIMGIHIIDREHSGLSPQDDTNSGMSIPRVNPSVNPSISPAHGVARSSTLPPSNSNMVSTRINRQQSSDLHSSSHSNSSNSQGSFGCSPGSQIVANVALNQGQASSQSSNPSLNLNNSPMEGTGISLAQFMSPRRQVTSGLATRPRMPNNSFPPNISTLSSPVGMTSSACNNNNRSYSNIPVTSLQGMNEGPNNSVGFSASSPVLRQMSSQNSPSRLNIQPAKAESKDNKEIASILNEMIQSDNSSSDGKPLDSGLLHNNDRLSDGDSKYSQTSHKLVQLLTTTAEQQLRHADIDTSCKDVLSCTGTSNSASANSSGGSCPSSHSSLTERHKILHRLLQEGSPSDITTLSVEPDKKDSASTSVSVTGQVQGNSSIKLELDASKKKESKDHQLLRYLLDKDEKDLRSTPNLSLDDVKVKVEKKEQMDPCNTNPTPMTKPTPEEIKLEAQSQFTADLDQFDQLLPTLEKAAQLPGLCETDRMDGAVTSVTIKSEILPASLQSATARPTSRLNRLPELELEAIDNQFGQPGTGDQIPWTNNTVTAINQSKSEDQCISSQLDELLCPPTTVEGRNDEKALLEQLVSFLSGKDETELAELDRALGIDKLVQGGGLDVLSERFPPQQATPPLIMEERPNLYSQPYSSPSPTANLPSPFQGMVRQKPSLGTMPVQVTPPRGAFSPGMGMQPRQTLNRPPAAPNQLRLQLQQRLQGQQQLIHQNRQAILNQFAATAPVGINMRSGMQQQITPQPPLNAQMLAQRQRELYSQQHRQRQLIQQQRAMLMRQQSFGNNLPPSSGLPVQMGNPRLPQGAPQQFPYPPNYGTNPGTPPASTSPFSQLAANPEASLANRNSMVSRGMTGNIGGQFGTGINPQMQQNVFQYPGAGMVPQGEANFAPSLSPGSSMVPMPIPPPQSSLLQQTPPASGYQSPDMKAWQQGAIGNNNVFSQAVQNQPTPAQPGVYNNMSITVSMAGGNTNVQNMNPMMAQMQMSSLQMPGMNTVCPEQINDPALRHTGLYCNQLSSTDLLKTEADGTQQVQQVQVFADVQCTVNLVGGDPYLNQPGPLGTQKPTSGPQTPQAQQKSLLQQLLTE

As usually defined, the inhibition is the drop in the measured response relative to a control, in per cent. For `Cc1c([N+](=O)[O-])c2ccc(O)cc2n1-c1ccccc1`, the inhibition in test [1] is 53.5% (active); in test [2], 31.6% (active); in test [3], 55.4% (active); in test [4] it was 30.1% (active); in test [5], 2.8%; in test [6], 35.8%.

Consider `CCc1ccc(-c2nc(CSCC(=O)NCc3ccco3)c(C)o2)cc1`, for which the inhibition is 33.8% in test [1]; 27.9% in test [2]; 33.9% in test [3]; 24.5% in test [4]; 41.4% (active) in test [5]; 70.5% (active) in test [6].

Consider `CCn1c(Oc2ccccc2F)nc2c1c(=O)n(C)c(=O)n2C`, for which the inhibition was 63% (active) in test [1]; 51% (active) in test [2]; 64.4% (active) in test [3]; 47.2% (active) in test [4]; -5.89% in test [5]; 48.6% (active) in test [6].

Consider `CCc1c(C#N)sc(C(N)=O)c1CC`, for which the inhibition in test [1] is 27.8%; in test [2], 20.5%; in test [3] it was 20.6%; in test [4], 13.2%; in test [5], 8.1%; in test [6] it was 25.6%.

For the compound `CCc1cc(-c2[nH]ncc2-c2ccc3c(c2)OCO3)c(O)cc1O`, the inhibition in test [1] is 59.9% (active); in test [2], 34.5% (active); in test [3], 27.7%; in test [4], 39.8% (active); in test [5], 30.3%; in test [6], 18.2%.

As for `COc1cccc(Nc2ncnc3ccc(Br)cc23)c1`, the inhibition in test [1] is 43.5% (active); in test [2] it was 31% (active); in test [3], 51% (active); in test [4], 30.9% (active); in test [5], -7.29%; in test [6] it was 34.5%.

For the compound `C=CCOc1ccc(/C=C2\SC(=S)N(CCC(=O)O)C2=O)cc1`, the inhibition is 32.8% in test [1]; -27% in test [2]; 35.5% in test [3]; -38.4% in test [4]; -24.5% in test [5]; 91.5% (active) in test [6].

On to `N#CC(C#N)c1ccnc2ccccc12`, for which the inhibition in test [1] was 66.9% (active); in test [2], 40.6% (active); in test [3], 64.1% (active); in test [4] it was 38.3% (active); in test [5], 4.65%; in test [6], 36.4%.

For the compound `CCOc1ccc(Nc2ncnc3ccc([N+](=O)[O-])cc23)cc1`, the inhibition is 70% (active) in test [1]; 43.6% (active) in test [2]; 65.8% (active) in test [3]; 53.7% (active) in test [4]; -19.7% in test [5]; 47.4% (active) in test [6].

As to `COc1ccc2[nH]c3c(c2c1)CC(C)NC3=O` (stereo not drawn), the inhibition in test [1] is 73% (active); in test [2] it was 49.7% (active); in test [3], 67.3% (active); in test [4], 52.2% (active); in test [5] it was 14.3%; in test [6] it was 41.6%.

Regarding `COc1ccc(C2=Nn3c(nnc3-c3ccncc3)SC2)cc1`, the inhibition in test [1] was 65.2% (active); in test [2], 48.6% (active); in test [3] it was 57.8% (active); in test [4], 37% (active); in test [5], 12.8%; in test [6], 39.8%.

As to `OCCN1CCN(c2ncnc3ccc(Br)cc23)CC1`, the inhibition in test [1] is 68.8% (active); in test [2], 41.1% (active); in test [3] it was 65.8% (active); in test [4], 44.5% (active); in test [5], 2.48%; in test [6], 36%.

Take `CC(=O)Nc1nc(-c2ccc3c(c2)CC(C)N3C(=O)C2CC2)c(C)s1` (stereo not drawn): the inhibition in test [1] was 72.6% (active); in test [2], 58.6% (active); in test [3], 50.6% (active); in test [4] it was 62.7% (active); in test [5], -4.55%; in test [6] it was 41.8%.

Consider `COc1ccc(-n2c(C)c([N+](=O)[O-])c3ccc(O)c(CN4CCCCC4)c32)cc1`, for which the inhibition in test [1] is 47.4% (active); in test [2], 30.5% (active); in test [3], 54.9% (active); in test [4] it was 39.5% (active); in test [5], 4.57%; in test [6] it was 48.4% (active).

In the case of `CC1=C(C(=O)OCc2ccc3c(c2)OCO3)C(c2ccc(Cl)cc2)NC(=O)N1` (stereo not drawn), the inhibition in test [1] is 86% (active); in test [2] it was 74.7% (active); in test [3] it was 69.2% (active); in test [4], 74.8% (active); in test [5] it was 29.9%; in test [6], 46.3%.

With `COc1ccc(/C=C2/SC(=S)N(CCC(=O)O)C2=O)cc1`, the inhibition is 34.8% in test [1]; 4.06% in test [2]; 23% in test [3]; 0.23% in test [4]; -21.3% in test [5]; 85.1% (active) in test [6].

Consider `CC1CCCCN1c1ncnc(N)c1[N+](=O)[O-]` (stereo not drawn), for which the inhibition in test [1] is 61.7% (active); in test [2] it was 35.2% (active); in test [3], 50.6% (active); in test [4] it was 36.8% (active); in test [5], 4.43%; in test [6] it was 44.8%.

Consider `CN(C)c1ccc(C(=S)Nc2ccccc2)cc1`, for which the inhibition in test [1] was 39.1%; in test [2] it was 13.3%; in test [3], -21.5%; in test [4], -24.4%; in test [5] it was -5.11%; in test [6], 51.1% (active).

With `Cc1cc(C(=O)COC(=O)C2CC2)c(C)n1-c1ccc(F)cc1`, the inhibition was 4.63% in test [1]; 5.67% in test [2]; -12.9% in test [3]; -14.9% in test [4]; 1.88% in test [5]; 20.3% in test [6]. The figures for the inhibition in test [7] and in test [8] were -16.4% and 30.3%, respectively.

In the case of `CCc1nc(N)nc(N)c1-c1ccc(Cl)c([N+](=O)[O-])c1`, the inhibition in test [1] was 56.7% (active); in test [2], 24.9%; in test [3], 58.2% (active); in test [4], 25%; in test [5], 28.1%; in test [6] it was 24.5%.

As for `COc1ccccc1/C=C/C(=O)c1c2c(c(C)[nH]c1=O)CCCC2`, the inhibition in test [1] is 46.6% (active); in test [2] it was 49.9% (active); in test [3] it was 59% (active); in test [4], 44.1% (active); in test [5], 34.1%; in test [6] it was 39%.
